HT1080 IDH1KD tx: HT-1080 IDH1 knockdown cell toxicity (counter line); HT-1080 IDH1 knockdown viability, ATP luminescence, 48 h; Potency, µM (highest dose often 46.1 µM), without a hit: at the top dose activity, negative = toxicity, usual class: cytotoxic; actives 2% (n = 360,000); AID 686971;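 note: 0% = DMSO wells and -100% = cell-free medium wells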
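IDH1KD HT-1080 cells, 750/well, RPMI + 5% FBS; compound pinned after 2 h settling; 48 h, 37 °C; CellTiter-Glo luminescence; % activity normalised to DMSO and no-cell wells; curves fitted, classed by r2 and efficacy.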
KB-3-1 cytotox: kills parental KB-3-1 adenocarcinoma cells; KB-3-1 viability, CellTiter-Glo ATP luminescence, 72 h; Potency, µM (top dose mostly 46.1 µM), actives largely listed as cytotoxic; actives 1.4% (n = 400,000); AID 1347075; note: % is set by controls: 0 for no effect and ±100 for the full control effect; nearly all actives have a fitted effect of over 60% in size
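Parental KB-3-1 adenocarcinoma cells in phenol-red-free DMEM with 10% FBS were pin-treated with compounds at several concentrations, incubated 72 h at 37 °C, and viability read by CellTiter-Glo luminescence; concentration-effect curves were fitted after normalization.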
HT1080NT lethal: kills 2HG-producing HT-1080-NT fibrosarcoma cells; HT-1080-NT fibrosarcoma viability, CellTiter-Glo ATP luminescence, 48 h; Potency, µM (doses to about 46.1 µM), for the others: at the top dose activity, negative = less viability, actives largely listed as cytotoxic; actives 1.6% (n = 360,000);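 note: NT is the 2HG producing partner of a matched IDH1 knockdown line; 0% = DMSO-treated cells and -100% = media-only wells without cells; nearly all actives have a fitted effect of over 55% in size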
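Read-out is CellTiter-Glo luminescence after 10 minutes at room temperature, following 48 hours' compound treatment of HT-1080-NT cells (750 cells/well, RPMI, 5% FBS, 37 degrees C).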
KB-V1 cytotox: KB-V1 MDR subline cytotoxicity; KB-V1 MDR cells viability, CellTiter-Glo, 72 h; actives 3.4% (n = 400,000); Potency, µM (titrated, usually from 46.1 µM), actives largely listed as cytotoxic; note: % is set by controls: 0 for no effect and ±100 for the full control effect; nearly all actives have a fitted effect of over 60% in size
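Readout: CellTiter-Glo luminescence, 10 min after addition. Cells: KB-V1 MDR subline, 72 h at 37 degrees C with compound. Analysis: corrected, normalized data fitted to concentration-effect curves.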
ATXN2 expr inh: inhibitors of ATXN2 expression. HEK-293 ATXN2-luciferase reporter, luminescence, 24 h. Potency, µM (series often up to 57 µM), inactives show top-dose activity change, negative = inhibition, hits mostly inhibitors. actives 0.72% (n = 360,000). AID 1745845; note: % is set by controls: 0 for no effect and ±100 for the full control effect; nearly all actives have a fitted effect of over 55% in size
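ATXN2-luciferase reporter cells (luciferase flanked by upstream and downstream ATXN2 gene portions) were treated 24 h at 37 °C with compounds at up to 57 uM. SteadyGlo luminescence gave expression; GF-AFC fluorescence gave viability.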
S2 tox: reduces viability in counter-screen for ATXN expression inhibitors | S2 cells (HEK-293 line with an ATXN2-luciferase reporter) viability, CellTiter-Fluor protease fluorescence, 24 h | Potency, µM (top dose mostly 56.7 µM), actives largely listed as cytotoxic | actives 0.49% (n = 400,000) | AID 651635; note: nearly all actives have a fitted effect of over 40% in size
* = called active by the depositor; i = inactive; ? = inconclusive; . = not tested or not shown; ! = repeats disagree; [ ] = remark or other dose. An excerpt weighted towards active compounds, which were near 6.2% of everything screened. Calls come from the whole dose curve; as a rule, active = well fitted curve in the direction sought with a large enough effect; inconclusive = small, poorly fitted or top-dose-only effect, or another doubt; inactive = no such curve, though single readings can be large; an effect the other way counts as inactive or inconclusive. Potency is the fitted concentration of half-maximal effect.

SMILES	HT1080 IDH1KD tx	KB-3-1 cytotox	HT1080NT lethal	KB-V1 cytotox	ATXN2 expr inh	S2 tox
O=C(N/N=C/c1ccc(O)c(O)c1O)/C(=C/c1ccc([N+](=O)[O-])cc1)NC(=O)c1ccccc1	15µM*	i	?	i	-35%	?
COc1cc(OC)c(OC)cc1/C=C1\CC(C)C/C(=C\c2cc(OC)c(OC)cc2OC)C1=O (stereo not given)	?	?	?	i	13µM*	?
Cc1ccc(-c2csc3n[nH]c(=S)n23)cc1	1%	?	-1%	12µM*!	0%	i
CCCCCn1c(CN2CCN(C)CC2)nc2c1c(=O)n(C)c(=O)n2C	6%	i	-8%	i	-13%	i
O=C(NCCc1ccccc1Cl)c1ccc2c(c1)nc1n2CCOC1	.	i	.	i	.	.
CCOCCCn1c(SCC(=O)Nc2cccc(OC)c2)nc2ccccc2c1=O	-6%	i	9%	?	?	?
O=C(NCc1ccc(F)cc1)c1cc(C2CCCCN2C(=O)c2ccccc2)on1 (stereo not given)	-3%	i	-19%	i	-14%	i
COc1cc(C(=O)OCC(=O)Nc2sccc2C(N)=O)cc(OC)c1OC	7.3µM*	16µM*	?	?	?	?
CC(=O)c1c(C)[nH]c(C(=O)N2CCN(c3ccc(F)cc3)CC2)c1C	10µM*	i	?	?	23%	i
COc1ccc(C)cc1NC(=O)CN(C)S(=O)(=O)c1cccs1	0%[9.24 µM]	i	-1%	?	-2%	i
Cc1cc(C)c2nc(N(CCCN(C)C)C(=O)c3ccc4c(c3)OCCO4)sc2c1	?	?	12µM*	26µM*	?	?
COc1ccc(NC(=O)CN(C)CC(=O)c2c(C)[nH]c3ccccc23)cc1	-4%	i	-2%	7.3µM*	-10%	i
CC(C)c1cc(NC(=O)CCl)on1	26µM*	?	18µM*	i	.	?
O=C(NCc1ccccc1)c1ccc2c(c1)CCN2S(=O)(=O)c1ccc(Cl)cc1	.	i	.	i	-8%	i
CNS(=O)(=O)c1cnccc1N1CCN(c2cccc(Cl)c2)CC1	1%	i	-10%	i	-16%	i
O=C(CN1CCN(S(=O)(=O)c2ccc(F)cc2)CC1)Nc1ccc2c(c1)OCCO2	-1%	i	-12%	?	0%	i
Cc1ccc(C(=O)CSc2nc(C)cc(C)c2C(N)=O)cc1	?	i	?	16µM*	15%	i
CC(OC(=O)c1ccccc1)C(=O)NCc1ccco1 (stereo not given)	15%	i	7%	i	-14%	i
COc1ccc(NS(=O)(=O)c2cc(NC(=O)c3ccc(=O)[nH]c3)ccc2N2CCCC2)cc1	2.1µM*	3.7µM*	?	i	2%	?
CC(C)CNc1ncnc2c1sc1nc(N3CCOCC3)c3c(c12)CC(C)(C)OC3	7%	i	12%	i	1%	i
COC(=O)NC(=S)Nc1ccc(Oc2ccc(Cl)cc2Cl)c(Cl)c1	21µM*	15µM*	16µM*	?	-30%	?
O=C(NC1CCCCC1)C(c1ccco1)N(C(=O)c1csnn1)C1CCCC1 (stereo not given)	1%	i	-3%	16µM*	0%	i
Cc1nn(C)cc1CN(C)C(=O)c1nn2c(c1Cl)NC(c1cccs1)CC2C(F)(F)F (stereo not given)	-14%	i	-18%	18µM*	-11%	i
O=C(COc1ccccc1-c1ccccc1)NCc1ccco1	-18%	?	-17%	i	20%	i
Cc1oc2ccc(OCC(N)=O)cc2c1C(=O)OC(C)C	-27%	23µM*	-17%	?	-4%	i
SMILES	HT1080 IDH1KD tx	KB-3-1 cytotox	HT1080NT lethal	KB-V1 cytotox	ATXN2 expr inh	S2 tox
CC(=O)Oc1ccc(-c2ccc(C(=O)OCC(=O)N(C)CC(=O)Nc3ccccc3Cl)cc2)cc1	?	i	18µM*	i	-13%	i
O=C(CN1C(=O)c2ccccc2S1(=O)=O)c1ccc(F)cc1	8%	i	-6%	i	.	i
COc1ccc(C(OCC(O)CNC(C)c2ccccc2)c2ccc(OC)cc2)cc1 (stereo not given)	21µM*	i	?	?	-38%	i
CCc1ccc(/C=C(\C)C(=O)c2c(C)cc(C)[nH]c2=O)cc1	-6%	i	-5%	i	.	i
NC(=S)NN=C1CCCCCCCCC1	-8%	i	-2%	?	-11%	i
CO/N=C(\C(=O)N[C@@H]1C(=O)N2C(C(=O)O)=C(CSc3nc(=O)c(O)nn3C)CS[C@H]12)c1csc(N)n1	.	.	.	.	13%	i
FC(F)(F)c1cc(Sc2ccccc2)nc(-c2ccccn2)n1	?	i	13µM*	?	-2%	i
COCC(=O)Nc1ccccc1-c1ccccc1	-2%	i	-4%	i	2%[11.3 µM]	?
COc1cc(CNCc2c[nH]c3ccccc23)cc(OC)c1	-21%	i	?	7.3µM*	-31%	?
CCN(CC)S(=O)(=O)c1ccc(Cl)c(C(=O)NC)c1	1%	i	-2%	i	13%	i
CCCn1c(N)c(Sc2ccccc2)c(=O)n(CCC)c1=O	-5%	i	6%	13µM*	11%	i

Screens: PubChem, National Center for Advancing Translational Sciences (NCATS)
